Source: PubChem BioAssay AID1851 (National Center for Advancing Translational Sciences (NCATS), 2009)
Out of some 16,000 compounds screened, about 5,100 (32%) were called active. Roughly 25% stayed inconclusive and do not appear here. This is one part of the list. A number with no mark means an inactive call. Calls follow the shape of the dose curve; as a rule, active = well fitted curve in the direction sought with a large enough effect; inconclusive = small, poorly fitted or top-dose-only effect, or effect the other way; inactive = no such curve, though single readings can be large or run the other way.

molecular target: Cytochrome P450 3A4 (Homo sapiens) (UniProt P08684); experiment: Cytochrome panel assay with activity outcomes; conditions: recombinant CYP, pro-luciferin dealkylation, luminescence, p450-cyp3a4; series mostly up to 57.1 µM; activity, negative = inhibition: at the top concentration
% is scaled to controls: 0 for no effect and ±100 for the full control effect.

Cytochrome P450 3A4 (Homo sapiens), sequence (P08684 whole entry, looked up): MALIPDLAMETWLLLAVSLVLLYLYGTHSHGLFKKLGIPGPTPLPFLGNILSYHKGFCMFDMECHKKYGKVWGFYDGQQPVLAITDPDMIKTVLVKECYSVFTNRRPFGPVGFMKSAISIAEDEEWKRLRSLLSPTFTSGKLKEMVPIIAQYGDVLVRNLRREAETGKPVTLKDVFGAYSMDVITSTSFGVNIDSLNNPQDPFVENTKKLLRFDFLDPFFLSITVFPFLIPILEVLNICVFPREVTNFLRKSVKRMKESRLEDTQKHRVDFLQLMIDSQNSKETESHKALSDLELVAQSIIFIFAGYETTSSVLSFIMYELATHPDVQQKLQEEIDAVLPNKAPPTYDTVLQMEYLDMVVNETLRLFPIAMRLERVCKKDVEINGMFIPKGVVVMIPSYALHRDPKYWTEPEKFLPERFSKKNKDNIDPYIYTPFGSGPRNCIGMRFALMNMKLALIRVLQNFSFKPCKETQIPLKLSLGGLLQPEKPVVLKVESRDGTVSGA

SMILES | activity, negative = inhibition | AC50
Cc1c(NC(=O)C2CCN(S(=O)(=O)c3ccc(Cl)cc3)CC2)c(=O)n(-c2ccccc2)n1C | – | 7.94 µM (active)
COc1ccc(CNc2ncnc3ccc(-c4ccoc4)cc23)c(OC)c1 | – | 3.16 µM (active)
Cn1nccc1C(=O)Nc1ccc(Cl)cc1 | -16.2% | –
c1ccc(C(c2ccccc2)N2CCC3(CCNCC3)CC2)cc1 | -12.2% | –
CC(C)NCCOCCSc1ccc(Cl)cc1 | -10.4% | –
c1ccc(-c2nc3ccccc3o2)nc1 | -18.2% | –
Cn1c(SCC(=O)N2CCN(S(=O)(=O)c3ccccc3)CC2)nc2ccccc21 | – | 12.6 µM (active)
Cn1cc(C(=O)OCC2CCN(CCNS(C)(=O)=O)CC2)c2ccccc21 | -3.41% | –
Oc1ccccc1CNn1cnnc1 | -12.2% | –
O=C(O)c1cc(=O)c2ccc(Cl)cc2[nH]1 | -8.53% | –
CCN(/C=N/c1sc2c(c1C#N)CCCCC2)CC | -17.6% [at 2.29 µM] | –
COc1ccc(-c2cc(CNC(C)=O)on2)cc1 | 17.4% | –
Cc1ccc(-n2c(-c3ccccc3)cc(=O)nc2C)cc1 | -14.5% | –
Cc1cccc(CNc2nc(-c3ccccc3CN(C)C)nc3ccccc23)c1 | – | 10 µM (active)
Cc1ccc(S(=O)(=O)N/N=C/c2ccc(OC3CSC3)cc2)cc1 | -21.9% [at 2.29 µM] | –
O/N=C/c1cc(Cl)ccc1OCc1cccc2ccccc12 | – | 7.94 µM (active)
N#C/C(=C\Nc1ccccn1)C(=O)c1ccco1 | -18.7% [at 11.4 µM] | –
COc1ncc2nc(-c3cc(F)cc(F)c3)c(=O)n(-c3ccccc3)c2n1 | -23.8% | –
COC(=O)c1ccc(C#CC(NP(=O)(c2ccccc2)c2ccccc2)c2ccccc2)cc1 (stereo not given) | -25.5% | –
O=S(=O)(Nc1ccc(Cc2ccncc2)cc1)c1cccs1 | – | 0.355 µM (active)
CCCS(=O)(=O)N1CCCC(C(=O)NCCCN2CCN(c3ccc(F)cc3)CC2)C1 (stereo not given) | 14.9% [at 2.29 µM] | –
Cc1nc(S(=O)(=O)NC2CCCCC2)c(C#N)c(C)c1Cl | – | 7.94 µM (active)

SMILES | activity, negative = inhibition | AC50
COc1ccc(NC(=O)CCSc2cc(C)c3ccccc3n2)cc1 | – | 3.98 µM (active)
NC(N)=NC(N)=Nc1ccccc1 | -12.3% | –
Cc1ccc(S(=O)(=O)NCCn2c(C)cc3ccccc32)cc1 | – | 5.01 µM (active)
O=c1c(-c2cc(F)cc(F)c2)nc2cnc(N3CCNCC3)nc2n1C1CC1 | – | 25.1 µM (active)
Cc1cc(Br)ccc1NCc1ccccn1 | – | 15.8 µM (active)
O=c1c(-c2nnc(SCc3ccc(Cl)c(Cl)c3)o2)cccn1Cc1ccccc1 | – | 20 µM (active)
O=C(O)c1ccc(Cc2ccccc2C(=O)O)cc1 | -8.32% [at 11.4 µM] | –
Cc1ccccc1OCCNC(=S)Nc1ccccc1 | – | 12.6 µM (active)
Cc1ccc(S(=O)(=O)N2CCCC(C(=O)NCCCN3CCCCC3C)C2)cc1 (stereo not given) | – | 14.1 µM (active)
Cc1ccc(C(=O)NCCCN2CCOCC2)cc1N1CCCC1=O | 15.8% | –
Cn1cccc1C(=O)N1CCC[C@@]2(CCN(c3cccc(-c4ccccc4)c3)C2)C1 | – | 7.94 µM (active)
CC1CN(C(=O)CN2C(=O)NC3(CCCCCC3)C2=O)CC(C)O1 (stereo not given) | 25.3% | –
CC(C)CCOc1ccc(NC(=O)C2OC3OC(C)(C)OC3C3OC(C)(C)OC23)cc1 (stereo not given) | -3.7% [at 2.29 µM] | –
N[C@@H](CSS(=O)(=O)O)C(=O)O | -15.1% | –
COCCn1c(=O)c(-c2ccccc2)nc2cncnc21 | -40% | –
CCCc1nnc(NC(=O)c2cccs2)s1 | -3.1% | –
Cc1noc(NS(=O)(=O)c2ccc(NC(=O)CC34CC5CC(CC(Br)(C5)C3)C4)cc2)c1C | – | 6.31 µM (active)
CCCCS(=O)(=O)NC1=NCN(Cc2ccco2)CN1 | -13.9% | –
Cc1ccc(NS(=O)(=O)c2cc(C(=O)NCc3ccccn3)ccc2Cl)cc1 | – | 3.98 µM (active)
COc1ccc(Cc2nnc(NC(=O)Cn3cnc4c3c(=O)n(C)c(=O)n4C)s2)cc1OC | 4.73% [at 2.29 µM] | –
COC(=O)c1ccccc1NC(=O)C(CCS(C)(=O)=O)NC(C)=O (stereo not given) | -0.671% | –
CCCc1cc2c(cc1NC(=O)c1ccccc1Cl)OCO2 | – | 2.24 µM (active)

SMILES | activity, negative = inhibition | AC50
Cc1ccccc1-c1nc(CS(=O)CC(=O)NCCN2CCN(Cc3ccccc3)CC2)c(C)o1 (stereo not given) | – | 7.08 µM (active)
O=C(CSCc1cccc(Cl)c1)NCc1ccc2c(c1)OCO2 | – | 1.12 µM (active)
COc1ccc(CNc2ncncc2-c2cccnc2)c(OC)c1 | – | 0.501 µM (active)
O=C(NNC(=O)c1sc2ccccc2c1Cl)Nc1ccc(Cl)cc1 | – | 12.6 µM (active)
C[C@@H](C(=O)NCCc1c[nH]c2ccccc12)[C@H]1C[C@]1(C)[C@H](NC(=O)OCc1ccccc1)c1ccccc1 | – | 1.58 µM (active)
O=C(c1cc(C(F)(F)F)cc(C(F)(F)F)c1)N1CCC[C@@]2(CCN(c3ccccn3)C2)C1 | – | 3.98 µM (active)
COc1ccc(C(C)=O)c(OC(=O)c2ccco2)c1 | -5.71% | –
Cc1ccc(SCC(=O)Nc2cccc(NC(=O)c3ccco3)c2)cc1 | – | 22.4 µM (active)
O=S(=O)(NCc1cccnc1)c1ccc(Cl)nc1 | 5.89% [at 2.29 µM] | –
O=P(O)(O)CCP(=O)(c1ccccc1)c1ccccc1 | 14.1% | –
CC(=O)Nc1nc2ccccc2n1Cc1ccccc1 | -25.3% | –
Cc1cccc(OC(=O)CN2C(=O)C3C4CCC(C4)C3C2=O)c1C (stereo not given) | – | 14.1 µM (active)
Cc1ccc(-n2ccc(=O)c(-c3ccnc(SCc4cccc(Cl)c4)n3)n2)cc1 | – | 8.91 µM (active)
Cn1c(=O)c2[nH]c(CCCCc3nc4ccccc4[nH]3)nc2n(C)c1=O | -19% [at 11.4 µM] | –
O=C(Nc1ccc(C(=O)Nc2ccc(C(=O)Nc3ccc(S(=O)(=O)O)c4cc(S(=O)(=O)O)cc(S(=O)(=O)O)c34)cc2)cc1)Nc1ccc(C(=O)Nc2ccc(C(=O)Nc3ccc(S(=O)(=O)O)c4cc(S(=O)(=O)O)cc(S(=O)(=O)O)c34)cc2)cc1 | -13.5% | –
NCCCCN | 6.31% | –
CCOc1ccc(NC(=O)c2oc3ccccc3c2NC(=O)CC)cc1 | – | 15.8 µM (active)
c1ccc(-c2noc(-c3ccc4ccccc4c3)n2)cc1 | -12.6% | –
C=CCNC(=O)c1ccc2nc(-c3ccccc3)c(-c3ccccc3)nc2c1 | – | 7.08 µM (active)
O=C(Nc1cccc(Cl)c1)N1CCN2C(=O)c3ccccc3C12c1ccccc1 (stereo not given) | -22.9% [at 2.29 µM] | –
CCNc1nnc(-c2ccncc2)s1 | -14.1% [at 11.4 µM] | –
